Data on 25 molecules can be found in PubChem BioAssay AID504782 (NMMLSC, 2011).

The structures appear in SMILES notation. The list shows a part of the results. The source made the active and inactive calls.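 Rule for the calls: active = inhibition of aptamer binding above 40%, about triple the noise seen with nonglowing compounds, on plates passing quality control; inactive = the rest.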

Beta-adrenergic receptor kinase 1 (Homo sapiens), sequence (P25098 whole entry, looked up): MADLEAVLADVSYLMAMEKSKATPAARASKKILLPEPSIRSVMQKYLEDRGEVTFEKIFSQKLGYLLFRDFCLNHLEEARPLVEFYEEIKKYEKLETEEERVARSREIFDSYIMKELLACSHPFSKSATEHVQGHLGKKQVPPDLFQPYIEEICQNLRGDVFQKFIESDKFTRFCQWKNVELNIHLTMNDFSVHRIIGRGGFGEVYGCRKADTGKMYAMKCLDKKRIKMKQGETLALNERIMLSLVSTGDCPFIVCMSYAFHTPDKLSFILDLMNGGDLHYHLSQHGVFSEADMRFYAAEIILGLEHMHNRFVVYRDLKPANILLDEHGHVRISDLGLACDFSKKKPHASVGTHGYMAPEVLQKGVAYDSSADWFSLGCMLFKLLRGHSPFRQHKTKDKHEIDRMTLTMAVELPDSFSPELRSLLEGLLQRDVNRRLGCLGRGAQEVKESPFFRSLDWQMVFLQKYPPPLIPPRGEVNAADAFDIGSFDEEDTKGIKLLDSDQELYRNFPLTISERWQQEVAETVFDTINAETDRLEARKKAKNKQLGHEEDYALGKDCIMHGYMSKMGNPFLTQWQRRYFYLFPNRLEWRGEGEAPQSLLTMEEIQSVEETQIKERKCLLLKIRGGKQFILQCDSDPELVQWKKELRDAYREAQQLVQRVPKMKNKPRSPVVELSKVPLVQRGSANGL

The assay concerns the target Beta-adrenergic receptor kinase 1 (Homo sapiens) (UniProt P25098). Put plainly: RNA aptamer-GRK2 binding blockers – biochemical, cherry pick 2, bead flow cytometry, confirmation (AID 504782).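 For inhibition of aptamer binding: negative values mostly come from compounds that fluoresce themselves.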 The note with it: bead-bound GRK2, FAM-aptamer displacement; at 10 µM, active compounds read high.
On to `CCC(C)(C(=O)NC1CCCCC1)N(C)C(=O)c1ccc2c(c1)OCO2` (stereo not given), for which the inhibition of aptamer binding was -12.4% (inactive).
Consider `CCOc1ccc(OCC)c(NC(=O)CCS(=O)(=O)c2ccc(C)cc2)c1`, for which the inhibition of aptamer binding is -1.15% (inactive).
For the molecule `O=C(NCCCN1CCCCCC1)c1ccc(N2CCCC2=O)cc1`, the inhibition of aptamer binding is -112% (inactive).
`NC(=O)[C@H]1CC2(CC(c3cccc(NC(=O)[C@H]4CCC(=O)N4)c3)=NO2)CN1C(=O)c1ccccc1C(=O)c1ccccc1` (stereo not given in full): the inhibition of aptamer binding was -25.8% (inactive).
`O=C(CCS(=O)(=O)c1ccccc1)NC1CCCC1`: the inhibition of aptamer binding was 1.15% (inactive).
Consider `CC1Sc2ccc(S(=O)(=O)CCC(=O)NCc3ccccc3Cl)cc2NC1=O` (stereo not given), for which the inhibition of aptamer binding was 2.07% (inactive).
With `CC1CCN(C(=S)NC2CC3CCC2C3)CC1` (stereo not given), the inhibition of aptamer binding was -12.2% (inactive).
Turning to `COc1ccc(Cl)cc1NC(=O)CCS(=O)(=O)c1ccc(Br)cc1`, the inhibition of aptamer binding is 75.5% (active).
As to `CCOC(=O)C1=C(N)N(c2ccc(C)cc2)C2=C(C(=O)CCC2)C1c1cccs1` (stereo not given), the molecule was classed as inactive.
Consider `COc1ccccc1C(=O)N(Cc1ccc(C)o1)C1CCS(=O)(=O)C1` (stereo not given), for which the inhibition of aptamer binding was 10.1% (inactive).
Turning to `CCN1CCN(C(=O)N[C@@H](C(=O)N[C@@H]2C(=O)N3C(C(=O)O)=C(CSc4nnnn4C)CS[C@H]23)c2ccc(O)cc2)C(=O)C1=O`, the inhibition of aptamer binding was -21.6% (inactive).
For the molecule `CCOCCc1c(O)nc(SCC(=O)NCc2ccco2)[nH]c1=O`, the inhibition of aptamer binding is -20.9% (inactive).
Regarding `O=C(NC1C2CC3CC(C2)CC1C3)c1ccc(N2CCNCC2)c([N+](=O)[O-])c1` (stereo not given), the inhibition of aptamer binding was -5.52% (inactive).
For `CC(=O)c1ccc(N2CCN(C(=O)c3ccc4nc[nH]c4c3)CC2)cc1`, the inhibition of aptamer binding is -5.06% (inactive).
With `CN=C(Nc1cccc(S(=O)(=O)N2CCOCC2)c1)c1ccccc1`, the inhibition of aptamer binding was -13.4% (inactive).
Same read-out and setting: under `CCc1nn(CCCN2CCN(c3cccc(Cl)c3)CC2)c(=O)n1CCOc1ccccc1` stands 4.83% (inactive).
On the same count and under the same terms, under `COc1cccc(OC)c1C(=O)Nc1ccc(Cc2ccncc2)cc1` stands -1.61% (inactive); under `O=C(C1CCCN(S(=O)(=O)c2ccc([N+](=O)[O-])cc2)C1)N1CCCCC1` (stereo not given), -14.3% (inactive).
For `CCOCCCNC(=O)c1ccc(CS(=O)(=O)c2cccc(C(F)(F)F)c2)o1`, the inhibition of aptamer binding was 8.74% (inactive).
Consider `COc1ccc(Cl)cc1NC(=O)CCS(=O)(=O)c1cc2c(cc1C)NC(=O)CO2`, for which the inhibition of aptamer binding is -12.2% (inactive).
In the case of `Cc1ccc(S(=O)(=O)CC(=O)Nc2sc(C)c(C)c2C(N)=O)cc1`, the inhibition of aptamer binding was -39.3% (inactive).
With `COCCn1c(N)c(NCc2ccccc2)c(=O)[nH]c1=O`, the inhibition of aptamer binding was -165% (inactive).
In the case of `O=[N+]([O-])c1ccccc1S(=O)(=O)Nc1cccc2cccnc12`, the inhibition of aptamer binding was 7.36% (inactive).
Consider `Cc1nnc(SCC(=O)N2c3ccccc3C(C)(c3ccc(Cl)cc3)CC2(C)C)s1` (stereo not given), for which the inhibition of aptamer binding was 14.7% (inactive).
As to `COc1cc([N+](=O)[O-])cc([N+](=O)[O-])c1NC(=O)N1CCOCC1`, the inhibition of aptamer binding was 8.51% (inactive).
